Inconclusive results are not listed. Active and inactive are the calls of the source. Calls come from the whole dose curve; as a rule, active = well fitted inhibition curve with a large enough effect; inconclusive = small, poorly fitted or top-dose-only effect, or effect the other way; inactive = flat fitted curve, though single readings scatter.
What follows are compounds tested against Ubiquitin carboxyl-terminal hydrolase 2 (Homo sapiens) (UniProt O75604) (assay: Ub-rhodamine 110 based assay for inhibitors Ubiquitin-specific Protease USP2a). Settings: USP2a Ub-rhodamine110 cleavage, fluorescence; series mostly up to 38.3 µM; activity change, negative = inhibition: at the top concentration.
Ubiquitin carboxyl-terminal hydrolase 2 (Homo sapiens), sequence (O75604 whole entry, looked up): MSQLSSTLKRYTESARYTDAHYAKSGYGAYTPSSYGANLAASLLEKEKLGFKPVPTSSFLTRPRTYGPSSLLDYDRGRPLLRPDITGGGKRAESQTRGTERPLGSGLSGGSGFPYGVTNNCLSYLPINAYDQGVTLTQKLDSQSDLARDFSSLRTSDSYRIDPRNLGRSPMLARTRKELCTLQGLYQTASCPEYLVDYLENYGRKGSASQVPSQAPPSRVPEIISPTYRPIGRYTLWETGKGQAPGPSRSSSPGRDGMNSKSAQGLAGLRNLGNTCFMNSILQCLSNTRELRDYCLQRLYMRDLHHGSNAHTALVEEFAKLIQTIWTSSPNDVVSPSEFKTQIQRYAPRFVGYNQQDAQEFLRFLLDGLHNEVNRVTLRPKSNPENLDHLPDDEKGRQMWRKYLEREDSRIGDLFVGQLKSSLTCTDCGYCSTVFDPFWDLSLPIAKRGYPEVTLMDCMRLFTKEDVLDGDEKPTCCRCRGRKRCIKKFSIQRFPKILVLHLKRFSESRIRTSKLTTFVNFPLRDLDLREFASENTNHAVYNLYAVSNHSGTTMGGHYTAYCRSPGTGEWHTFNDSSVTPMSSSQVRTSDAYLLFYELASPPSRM
In short: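 Kinetic fluorescence (485/531 nm) read each minute over 7 min after adding Ub-Rhod110 (150 nM final) to USP2a (5 nM final). The enzyme had 30 min RT exposure to compounds beforehand in Tris pH 8.0 buffer with CaCl2, CHAPS and beta-ME.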
For `O=C1CCCc2nc(N3CCN(c4ccccc4)CC3)ncc21`, the “activity change, negative = inhibition” value was -18.7% (inactive). With `CCn1c(SCC(=O)NCCc2ccccc2)nnc1-c1cccs1` the “activity change, negative = inhibition” value was -2.84% (inactive). For `O=S(=O)(c1ccccc1)N(CC1CO1)c1cc(Cl)ccc1Cl` (stereo not drawn), the “activity change, negative = inhibition” value was 1.25% (inactive). In the case of `COc1ccc2[nH]c(=O)c(CN(C3CCCCC3)C(c3nnnn3Cc3ccco3)C(C)C)cc2c1` (stereo not drawn), the Potency is reported as 3.98 µM (active). In the case of `CCOC(=O)c1[nH]c2ccc(OC)cc2c1NC(=O)CCN1CCCC(C)C1` (stereo not drawn), the “activity change, negative = inhibition” value is reported as -9.84% (inactive). With `COC(=O)CC1Oc2ccc(C)cc2NC1=O` (stereo not drawn) the “activity change, negative = inhibition” value was -1.3% (inactive). `Nn1c(Nc2ccccc2)nc2ccccc2c1=O` was tested, and the “activity change, negative = inhibition” value was -0.213% (inactive). In the case of `N#Cc1c(-c2cccs2)nc(SCc2ccc(Cl)cc2)[nH]c1=O`, the Potency is reported as 10 µM (active). With `O=C(/C=C\c1ccco1)c1ccc(NC(=O)c2ccco2)cc1` the Potency was 10 µM (active). `O=C(CSc1ncn[nH]1)Nc1ccc(Br)cc1F` was tested, and the “activity change, negative = inhibition” value was 2.25% (inactive). With `CC(C)(C)NC(=O)CSc1nc(O)cc(=O)n1-c1ccccc1F` the “activity change, negative = inhibition” value was -5.04% (inactive). With `CCOc1ccccc1C(=O)NC1CC2CCCC(C1)N2C1CC1` (stereo not drawn) the “activity change, negative = inhibition” value was 4.05% (inactive). `CCn1c(CN2CCOCC2)nnc1SCC(=O)Nc1ccc(C(C)=O)cc1` was tested, and the “activity change, negative = inhibition” value was -8.68% (inactive). For `CCOC(=O)Cn1c(=O)oc2cc(S(=O)(=O)Nc3cc(Cl)ccc3OC)ccc21`, the “activity change, negative = inhibition” value was -6.33% (inactive). With `COc1cccc(-c2csc3nnc(SCC(=O)NCc4cccs4)n23)c1` the “activity change, negative = inhibition” value was -10.5% (inactive). `COc1cc2c(C(=O)N3CCN(c4cccc(Cl)c4)CC3)cn(CC(C)C)c(=O)c2cc1OC` was tested, and the “activity change, negative = inhibition” value was 2.04% (inactive). For `Cc1cc(NS(=O)(=O)c2ccc(Nc3nc(-c4ccc(C)c(C)c4)cs3)cc2)no1`, the Potency was 10 µM (active). `Cc1ccc(C(C(=O)NC2CCCC2)N2CCc3ccccc32)cc1` (stereo not drawn) was tested, and the “activity change, negative = inhibition” value was 6.95% (inactive). In the case of `CC(=O)C1=C(O)C(=O)N(c2nnn(C)n2)C1c1cccs1` (stereo not drawn), the “activity change, negative = inhibition” value is reported as -10.9% (inactive). In the case of `Cc1ccc(C(C)C)c(OCc2nn(CC(=O)c3ccc(OC(F)F)cc3)c3[n+]2CCCCC3)c1`, the “activity change, negative = inhibition” value is reported as -4.28% (inactive). With `CCCn1c(N2CCN(Cc3cccc(C)c3)CC2)nc2c1c(=O)[nH]c(=O)n2C` the “activity change, negative = inhibition” value was -2% (inactive). With `CCOC(=O)N1CCN(C(=O)c2cc3c(ccc4ccccc43)oc2=O)CC1` the “activity change, negative = inhibition” value was -9.22% (inactive). For `COc1ccc(-c2[nH]ncc2/C=C(/C#N)C(=O)NC2CCCCC2)cc1`, the “activity change, negative = inhibition” value was -12.3% (inactive).

Reference: PubChem BioAssay AID493170 (National Center for Advancing Translational Sciences (NCATS), 2011)
% is set by controls: 0 for no effect and ±100 for the full control effect; potency is the fitted concentration of half-maximal effect.
Note: nearly all actives have a fitted effect of over 50% in size.
